# UGM FP inh: M. tuberculosis UGM enzyme inhibitors, primary screen, biochemical, fluorescence polarization, single point. UDP-galactopyranose mutase (Mycobacterium tuberculosis (strain ATCC 25618 / H37Rv)), …. purified UGM, fluorescence polarization probe displacement. inhibition, % at 10 µM. actives 0.06% (n = 320,000). AID 504406, 2011; in the data active = inhibition above about 10%, passing the limit was not always enough
# Rv3671c protease: Rv3671c serine protease inhibitors, primary screen, biochemical, fluorescence polarization, M. tuberculosis H37Rv; inhibition, % at 5.96 µM; actives 0.048% (n = 320,000); P9WHR9; in the data active = inhibition above about 38%;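 also: extracellular domain of Rv3671c used as enzyme; 0% = enzyme with DMSO and 100% = no enzyme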
# Target sequence (P9WHR9 whole entry, looked up, the tested form may be a part): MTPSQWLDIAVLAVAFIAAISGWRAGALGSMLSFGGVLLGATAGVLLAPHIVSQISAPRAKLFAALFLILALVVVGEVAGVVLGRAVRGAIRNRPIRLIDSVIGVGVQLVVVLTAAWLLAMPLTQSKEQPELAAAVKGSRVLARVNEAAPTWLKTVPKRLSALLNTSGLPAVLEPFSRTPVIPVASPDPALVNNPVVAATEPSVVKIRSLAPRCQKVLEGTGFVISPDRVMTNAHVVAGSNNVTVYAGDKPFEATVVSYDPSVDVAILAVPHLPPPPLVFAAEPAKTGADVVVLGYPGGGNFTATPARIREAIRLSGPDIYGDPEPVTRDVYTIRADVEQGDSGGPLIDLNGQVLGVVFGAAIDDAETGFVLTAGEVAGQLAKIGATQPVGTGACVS
# Mtb hypoxia rep: PubChem AID 1159583; M. tuberculosis hypoxia-regulated fluorescent reporter, fluorescence; fluorescence inhibition, % (concentration not given with the values); actives 0.1% (n = 300,000); in the data active = fluorescence inhibition mostly above about 23%, no sharp cut-off; inactive = mostly below about 17%
# FBA Mtb inh: Mtb FBA enzyme inhibitors, primary screen, biochemical, fluorescence, strain H37Rv | inhibition, % at 1 µM | purified M. tuberculosis FBA, fluorescence read-out | actives 2.3% (n = 360,000) | Fructose-bisphosphate aldolase (Mycobacterium tuberculosis (strain ATCC 25618 / H37Rv)), …;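 also: 0% = vehicle and 100% = reference inhibitor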
# GDH-TPI counter-1: GDH-TPI coupling enzyme inhibitors, primary screen, artefact control for M. tuberculosis FBA inhibitor project, biochemical, absorbance, full deck | GDH-TPI coupled enzyme counterscreen, NADH absorbance | inhibition, % at 4.8 µM | actives 1.2% (n = 360,000) | AID 588335, 2011; in the data active = inhibition above about 30%;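 also: 0% = DMSO wells and 100% = wells lacking the enzyme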
# FadD28 FP inh: inhibitors of FadD28 bisubstrate probe binding, primary screen, biochemical, fluorescence polarization, single point; Mycobacterium tuberculosis FadD28 fatty-acid-AMP ligase; inhibition, % at 12.5 µM; actives 0.22% (n = 360,000); in the data active = inhibition above about 8.5%, passing the limit was not always enough
# Mtb FBA confirm: M. tuberculosis aldolase blockers, biochemical, fluorescence, strain H37Rv, confirmation; purified M. tuberculosis FBA, fluorescence read-out; actives 78% (n = 5,600); AID 651616, 2012; shares compounds with FBA Mtb inh; inhibition, % at 1 µM;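 also: 0% = vehicle wells and 100% = reference inhibitor wells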
# GDH-TPI counter-2: GDH-TPI coupling enzyme inhibitors, artefact control for M. tuberculosis FBA inhibitor project, biochemical, fluorescence, high throughput | AID 652141, 2013 | inhibition, % at 1 µM | shares compounds with FBA Mtb inh | GDH-TPI coupled enzyme counterscreen | actives 81% (n = 5,600); in the data active = inhibition above about 10%
# Numbers without * were called inactive; · = not tested or not shown; + = active, no number. Sampled rows, rich in hits. Any-hit rate of the full collection: about 3.5%. Rule as the data show it, unless noted: active = inhibition above about 27%; inactive = the rest.
SMILES,UGM FP inh,Rv3671c protease,Mtb hypoxia rep,FBA Mtb inh,GDH-TPI counter-1,FadD28 FP inh,Mtb FBA confirm,GDH-TPI counter-2
NCCCCC(NC(=O)C1CCNCC1)c1nnc(C(N)Cc2ccc(O)cc2)o1 (centres undefined),·,·,3.3,·,·,·,·,·
COc1ccc(-c2[nH]ncc2C2N=C(N)Nc3nc4ccccc4n32)cc1 (centres undefined),0.1,-2.0,8.9,33.9*,-0.6,-3.1,70.0*,51.9*
Cc1ccc2nc(-c3ccc(C#N)cc3)c(Cc3ccccc3C(F)(F)F)n2c1,·,·,·,78.5*,·,-4.2,29.4*,26.7*
Cn1c(-c2cc3ccc(OC(=O)C(C)(C)C)cc3oc2=O)nc2ccccc21,0.3,-4.5,0.5,59.2*,33.0*,-2.7,2.9,-3.5
N=c1c(C(=O)NCc2ccco2)cc2c(=O)n3ccccc3nc2n1Cc1ccc(Cl)cc1,-1.4,7.4,11.5,43.5*,12.7,-4.3,113.5*,86.6*
Cc1cccc(NC(=S)Nc2cccc3ccccc23)c1,-3.2,-5.6,7.9,46.5*,12.3,-4.7,143.4*,111.7*
Cc1cc(C(=O)Nc2nnc(C3CCCCC3)s2)no1,-2.1,1.3,-6.9,0.1,-0.9,-1.0,·,·
Cn1nc(C(=O)N2CCN(c3ccc(Cl)cc3)CC2)c2c1-c1ccccc1S(=O)(=O)C2,0.7,0.0,-0.4,-2.2,8.2,0.0,·,·
CCOc1c2ccc(C(=O)NCc3ccc4c(c3)OCO4)cc2nn1CC,0.6,-4.0,10.0,50.8*,7.8,-2.0,102.0*,84.0*
Cc1cc(C)c(C#N)c(N2CCCC2)n1,-2.0,0.9,19.8,29.9*,12.6,0.9,134.6*,92.1*
O=C(CCCOc1ccc(Cl)cc1Cl)Nc1ccc(O)cc1C(=O)O,-0.1,-8.4,14.3,30.2*,25.9,2.3,+,+
COc1ccc(N=Cc2c(O)cc(C)oc2=O)cc1,-4.1,-5.3,7.1,-0.2,14.3,-3.8,·,·
CCCC(=O)Nc1cccc(Oc2ccc3c(c2)C(=O)NC3=O)c1,-0.4,-6.6,18.2,0.9,9.4,-0.3,·,·
COc1cc(C=CC(=O)CC(=O)C=Cc2ccc(O)c(OC)c2)ccc1O,·,·,9.0,·,·,·,·,·
CCCNC(=O)c1oc2ccc3c(c2c1C)C=CC(C)(C)O3,-0.9,-7.4,13.5,16.0,3.8,-2.9,·,·
Nc1cc(-c2nc3ncccc3o2)ccc1Cl,2.4,-1.8,9.0,37.7*,23.1,-0.5,86.5*,70.6*
CC(=NNC(=O)c1sccc1-n1cccc1)c1cccs1,·,·,10.5,·,·,·,·,·
N#Cc1c(C(F)(F)F)cc(-c2ccco2)nc1SCc1ccncc1,1.6,-5.7,9.3,28.6*,-0.5,-4.0,56.2*,32.4*
N#C/C(=C/c1ccc(CNC(=O)C(=O)Nc2cc(Cl)cc(Cl)c2)o1)C(=O)NCc1cccnc1,-0.3,-22.1,4.7,0.4,-3.6,-0.9,·,·
CCCn1nc2cc(C(=O)NCc3ccc4c(c3)OCO4)ccc2c1OCC,-0.3,-4.8,-2.5,61.9*,0.9,-1.6,186.1*,167.1*
CN(C)CCNC(=O)c1cccn(Cc2cc(C(F)(F)F)cc(C(F)(F)F)c2)c1=O,1.3,8.1,8.2,61.5*,12.3,-2.3,1.9,-2.1
N=c1c(S(=O)(=O)c2ccc(Cl)cc2)cc2c(=O)n3ccccc3nc2n1CCc1ccccc1,2.8,-5.7,·,3.0,2.4,-3.2,·,·
COC(CC(O)CC(=O)COCc1ccccc1)OC (centres undefined),·,·,12.8,·,·,·,·,·
O=C(NN=Cc1ccc(-c2ccc([N+](=O)[O-])cc2)o1)c1cccnc1,·,·,-9.6,·,·,·,·,·
C=CCON=CC1=C(O)C(C(=O)OC)C(C)(C)CC1=O (centres undefined),·,·,2.9,·,·,·,·,·
SMILES,UGM FP inh,Rv3671c protease,Mtb hypoxia rep,FBA Mtb inh,GDH-TPI counter-1,FadD28 FP inh,Mtb FBA confirm,GDH-TPI counter-2
Cc1ccc(C2C3=C(CC(C)(C)CC3=O)Nc3n[nH]c(C)c32)cc1 (centres undefined),0.1,-1.5,10.8,28.4*,20.7,-3.8,109.4*,93.9*
COCCN1CN(S(=O)(=O)c2cccc(Cl)c2)c2nc3ccccc3nc21,2.0,7.5,-3.1,29.4*,26.6,-1.7,53.7*,30.0*
CCOC(=O)C1Nc2c(F)cc(C)cc2C2c3ccccc3CC12 (centres undefined),0.2,-9.2,6.7,9.5,-1.8,-1.1,·,·
O=C1c2cccc3cccc(c23)C(=O)N1Cc1cccnc1,-4.4,-10.3,11.3,41.3*,21.9,-3.7,2.9,0.3
COc1cc2c3c([nH]c2cc1F)C(=O)NCC3,3.7,4.8,0.6,102.0*,-3.5,-4.7,70.7*,45.7*
COCCCNC(=O)CCc1c(C)nc2c(c(C)nn2-c2ccc(C)cc2)c1C,-3.3,·,3.0,56.3*,6.6,-0.7,71.5*,77.1*
CC1=CC(C/C(C)=C/COc2ccc3ccc(=O)oc3c2)OC1=O (centres undefined),-0.7,1.5,·,47.8*,12.8,-0.4,53.6*,44.2*
CC(=NNC(=S)NC1CCCCC1)c1cccc(Br)c1,·,·,-5.7,·,·,·,·,·
Cc1nc(N2CCOCC2)c(C#N)c2c1COC(C)(C)C2,-1.6,-6.3,-13.8,51.1*,-5.0,-2.7,8.0,-5.2
O=C1Nc2ccccc2C1=NN1CCOCC1,·,·,6.1,·,·,·,·,·
CSc1ccc(C2N=C(c3ccccc3)NO2)cc1 (centres undefined),1.0,-5.1,5.0,4.3,-4.2,0.2,·,·
CCCCc1cc(=O)oc2cc(C)cc(OCC(=O)Nc3cccnc3)c12,-0.4,-22.2,-0.8,19.0,11.1,-2.8,·,·
CC1=C(C(=O)Nc2ccccn2)C(c2cn(C)nc2C)C2=C(CCCC2=O)N1 (centres undefined),-2.0,0.4,2.0,37.0*,13.6,-1.1,+,171.3*
CC(Oc1ccc2ccc(=O)oc2c1)C(=O)N1CCOCC1 (centres undefined),-1.8,-7.8,9.2,41.7*,0.3,-2.9,155.1*,122.3*
CCOC(=O)c1sc(N/N=C/c2ccc(N(C)C)cc2)nc1C,-3.7,-5.1,·,3.3,18.5,0.2,·,·
CCC(=O)N(C)CCc1cc2c(c(OC)c1C=NNC(=O)c1ccc(Br)cc1)OCO2,·,·,7.7,·,·,·,·,·
CCOC(=O)c1sc(N=Cc2c(O)ccc3ccccc23)cc1C,·,·,-9.1,·,·,·,·,·
CCCCC(=O)Nc1ccc2c(c1)nc1n2CCOC1,0.6,-10.3,-16.1,1.9,-1.4,-4.1,·,·
CCOC(=O)C1C2COc3ccc(Br)cc3C2N2C(=O)c3ccc(F)cc3NC(=O)[C@@]12C (some centres undefined),·,·,2.9,·,·,·,·,·
c1ccc(Cn2c(-c3ccccc3)nc3nc4ccccc4nc32)cc1,-0.4,-9.6,13.6,56.3*,43.2*,-0.9,161.1*,132.0*

# Compound activity from PubChem.
